This is an account of results in PubChem BioAssay AID493168 (National Center for Advancing Translational Sciences (NCATS), 2011).

Molecules are shown by their SMILES. Inconclusive results are not listed. Where a call stands in place of a potency, no number is given. Activity calls are given as the source filed them. Calls follow the shape of the dose curve; as a rule, active = well fitted inhibition curve with a large enough effect; inconclusive = small, poorly fitted or top-dose-only effect, or effect the other way; inactive = flat fitted curve, though single readings scatter.
Potency is read from the fitted curve at half-maximal effect.

The target in the assay is Ubiquitin carboxyl-terminal hydrolase 2 (Homo sapiens) (UniProt O75604). Description: Confirmation Assay for Inhibitors of Ubiquitin-specific Protease USP2a Using CHOP2 as the Reporter. Also: nearly all actives have a fitted effect of over 55% in size. Conditions: USP2 core, Ub-CHOP2 coupled reporter fluorescence; series mostly up to 38.3 µM. Put shortly: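 Ub-CHOP2 cleavage coupled to reporter activation was read by fluorescence after 60 min at RT, with 25 nM final Ub-CHOP2 and substrate. Enzyme (10 nM final USP2 core) first sat 30 min with compound; data were normalized to NEM and fitted to concentration-response curves.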
Sequence of Ubiquitin carboxyl-terminal hydrolase 2 (Homo sapiens) (O75604 whole entry, looked up): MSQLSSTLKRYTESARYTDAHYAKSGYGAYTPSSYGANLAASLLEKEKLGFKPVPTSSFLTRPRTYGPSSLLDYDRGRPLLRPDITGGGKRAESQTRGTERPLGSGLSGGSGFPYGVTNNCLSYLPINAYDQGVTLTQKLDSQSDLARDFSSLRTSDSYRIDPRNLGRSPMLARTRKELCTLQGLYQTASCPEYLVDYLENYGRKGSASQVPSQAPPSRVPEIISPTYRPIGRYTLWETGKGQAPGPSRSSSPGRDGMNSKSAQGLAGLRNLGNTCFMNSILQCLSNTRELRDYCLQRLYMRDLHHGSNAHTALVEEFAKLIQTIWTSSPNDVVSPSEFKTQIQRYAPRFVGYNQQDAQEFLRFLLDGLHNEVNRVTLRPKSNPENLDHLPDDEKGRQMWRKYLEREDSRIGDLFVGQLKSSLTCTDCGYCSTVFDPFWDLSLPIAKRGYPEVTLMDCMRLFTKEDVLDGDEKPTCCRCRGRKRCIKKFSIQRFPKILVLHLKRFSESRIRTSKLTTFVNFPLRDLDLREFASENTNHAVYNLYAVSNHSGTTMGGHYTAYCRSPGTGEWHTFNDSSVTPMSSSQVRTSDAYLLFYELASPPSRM
As for `CCC(C)NC(=O)C1CN(S(=O)(=O)c2ccccc2)CCN1S(=O)(=O)c1ccccc1` (centres undefined), the Potency result was “inactive”.

`CC(C)(C)C1CCC2(CC1)Nc1cccc3cccc(c13)N2`: the Potency entry was “inactive”. Take `O=C(CNC(=O)c1ccco1)Nc1ccc(S(=O)(=O)N2CCCC2)cc1`: the Potency entry is “inactive”. To `Cc1ccc(S(=O)(=O)N2[C@@H](c3ccc(C(C)(C)C)cc3)C(C(=O)O)=CC[C@H]2c2ccc(Cl)cc2)cc1` belongs 14.7 µM (active); to `O=C(N/N=C1\CC(c2ccccc2)Oc2ccccc21)c1ccc(O)cc1` (centres undefined), “inactive”. Under `CC1(C)CC(=O)C2=C(C1)N(Cc1ccco1)C(=O)NC2(C(F)(F)F)C(F)(F)F` stands “inactive”; under `CC1CCN(c2ccc3c(c2)S(=O)(=O)c2cccc(C(=O)NC4CC4)c2C3=O)CC1`, “inactive”; under `Cc1c(NC(=O)c2ccc(COc3ccc4ccccc4c3)o2)c(=O)n(-c2ccccc2)n1C`, “inactive”. Turning to `COC(=O)c1nnn(-c2nonc2N)c1CSc1ccccn1`, the Potency result is “inactive”. Under `CCn1c(COc2ccccc2)nnc1SCC(=O)CC(=O)Nc1ccccc1OC` stands “inactive”; under `CC(C)Oc1ccc(C(=O)Nc2ccc(N3CCCC3)cc2)cc1`, “inactive”; under `CC(C)(C)OC(=O)C[C@H]1C/C=C\C[C@H](CC(=O)N(CCO)Cc2ccccc2)C(=O)NC[C@H](c2ccccc2)OC1=O`, “inactive”. For the compound `CC(C)c1ccc(CCNC(=O)c2ccc([N+](=O)[O-])cc2)cc1`, the Potency result was “inactive”. As for `C=CC#CC[N+]1(CC#Cc2ccccc2)CCOCC1`, the Potency is 3.69 µM (active).

`Cc1ccccc1N=C1NC(=O)CS1`: the Potency entry is “inactive”. Under `CC1CCc2c(sc3nc(CN4CCOCC4)nc(NS(=O)(=O)c4cccc([N+](=O)[O-])c4)c23)C1` (centres undefined) stands “inactive”; under `Cc1ccc(/C=C/S(=O)(=O)N2CCC(C(=O)O)CC2)cc1`, “inactive”. To `CS(=O)(=O)c1nc(-c2ccc(Br)cc2)cc(-c2ccccc2)c1C#N` belongs “inactive”; to `COc1ccc(CCNC(=O)Cc2cc(=O)[nH]c(=O)[nH]2)cc1OC`, “inactive”.

Turning to `Cc1cc(C)cc(NC(=O)CSc2nc3c(c(=O)[nH]2)CN(Cc2ccc(F)cc2)CC3)c1`, the Potency result was “inactive”. To `CCOc1ccc2nc(NC(=O)Nc3ccccc3)sc2c1` belongs “inactive”. Under `Cc1ccc(CN2C(=O)N/C(=C\c3cccn3-c3cccc(C(=O)O)c3)C2=O)cc1` stands “inactive”; under `CN(C)S(=O)(=O)c1cccc(NC(=S)NNC(=O)c2cc3ccccc3cc2O)c1`, “inactive”; under `C=CC[C@H](CC(=O)OC(C)(C)C)C(=O)OC[C@@H]1CCCN1C(=O)[C@H](CC=C)CC(=O)N[C@H](CO)Cc1ccccc1`, “inactive”. Turning to `COc1ccc(-c2[nH]ncc2/C=C(/C#N)C(=O)NC2CCCCC2)cc1`, the Potency result is “inactive”.

For `O=C(OCc1ccccc1)C1CCCN1C(=O)c1cccs1` (centres undefined), the Potency result was “inactive”.

For `O=C(O)C1Nc2c(O)cc(Cl)c([N+](=O)[O-])c2C2C=CCC12` (centres undefined), the Potency was 9.27 µM (active).

Consider `CCCCCc1ccc(OCCOCCn2c[n+](C)c3ccccc32)c(CCCCC)c1`, for which the Potency result is “inactive”.

For the compound `Cc1c2c(=O)n(-c3nc4ccccc4s3)nc-2cc(O)n1Cc1ccccc1`, the Potency entry was “inactive”.

Consider `C#CCOCCOCCOCCNc1nc(N2CCN(C(=O)CCCCCCCCCCNC(=O)[C@H]([C@@H](C)CC)n3cc(CCCCCN)nn3)CC2)nc(N2CCN(C(=O)CCCCCCCCCCNC(=O)[C@H](CCCCN)n3cc(CCCC(=O)O)nn3)CC2)n1`, for which the Potency was 13.1 µM (active).

With `COc1ccc(CNS(=O)(=O)c2ccc(S(=O)(=O)N3CCCCC3)cc2)cc1`, the Potency result was “inactive”. Under `O=C(CSc1ccc(Br)c2cccc(Cl)c12)Nc1ccc(S(=O)(=O)Nc2nccs2)cc1` stands 9.27 µM (active); under `COc1ccc(/C=C(\NC(=O)c2ccc(OC)c(OC)c2)C(=O)N2CCN(C)CC2)cc1`, “inactive”; under `O=C(CSCCO)Nc1cccc2ccccc12`, “inactive”. Under `C/C(CC(=O)N1CCCC1)=N\NC(=O)c1cc2ccccc2cc1O` stands “inactive”; under `O=C1CC(Nc2ccc(N3CCOCC3)cc2)C(=O)N1c1cccc(C(F)(F)F)c1` (centres undefined), “inactive”. For the compound `CCOc1ccc(C(=O)c2ccc(OCC)c(N)c2)cc1N`, the Potency entry was “inactive”. As for `CCOc1ccc(C=NNc2ccc(S(=O)(=O)Nc3ccccc3C(=O)O)cc2[N+](=O)[O-])cc1`, the Potency is 7.36 µM (active). To `CC[n+]1c(/C=C/N(C)c2ccccc2)n(-c2ccccc2)c2ccc(-c3nc4ccccc4s3)cc21` belongs 13.1 µM (active).
